Some test systems named below: SR leukemia; RPMI-8226 leukemia; OVCAR-8 ovarian; OVCAR-5 ovarian; OVCAR-4 ovarian; SK-OV-3 ovarian; IGROV1 ovarian; OVCAR-3 ovarian; HS 578T breast; NCI/ADR-RES ovarian; T-47D breast; BT-549 breast; MDA-MB-435 melanoma; SW-620 colon; MCF7 breast; HCT-116 colon; HCC-2998 colon; KM12 colon; MDA-MB-468 breast.
What all share (assay): NCI-60 one-dose screen, 48 h (100 = growth as untreated, 0 = no growth, -100 = all killed)
Conditions in all cases: 10 µM

8 molecules from PubChem BioAssay (NCI) can be followed below.

This is part of a sample that, as a whole, favours compounds with a hit. Of some 83,000 tested, about 20% had one in any assay.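 The test compound was applied at a single concentration to cells in 96-well plates for 48 hours, and percent growth was recorded.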 The source made the active and inactive calls. The calls were made as follows: active = growth percent below 10; inactive = the rest.

`O=C1Nc2ccc(Cl)cc2/C1=C/c1ccc(OCc2ccccn2)cc1`: the growth in the test with SR leukemia is 54.9% (inactive); in the test on RPMI-8226 leukemia, 73.9% (inactive); in the test with OVCAR-8 ovarian, 45.9% (inactive); in the test on OVCAR-5 ovarian, 88.2% (inactive); in the test on OVCAR-4 ovarian it was -1.81% (active); with SK-OV-3 ovarian it was 89.2% (inactive). The growth in the test on IGROV1 ovarian is 54.6% (inactive); with OVCAR-3 ovarian it was 57.3% (inactive); in the test on HS 578T breast, 14.8% (inactive); in the test with NCI/ADR-RES ovarian, 14.1% (inactive); in the test with T-47D breast, 69% (inactive); with BT-549 breast, 78.8% (inactive). Moreover, the growth was 76.9% (inactive) with MDA-MB-435 melanoma; 47.5% (inactive) with SW-620 colon; 28.9% (inactive) in the test with MCF7 breast; 28.5% (inactive) in the test on HCT-116 colon; 105% (inactive) in the test on HCC-2998 colon; 78.8% (inactive) in the test on KM12 colon. Moreover, the growth in the test with MDA-MB-468 breast was 50.4% (inactive).
`CC(C)C1=C[C@@]23CC[C@@H]4[C@](C)(CCC[C@]4(C)C(=O)NCc4ccccc4)[C@H]2C[C@@H]1[C@H]1C(=O)OC(=O)[C@H]13`: the growth was 6.39% (active) with SR leukemia; 24.7% (inactive) in the test on RPMI-8226 leukemia; 42.7% (inactive) in the test with OVCAR-8 ovarian; 93.6% (inactive) with OVCAR-5 ovarian; 49.8% (inactive) in the test on OVCAR-4 ovarian; 74.5% (inactive) in the test on SK-OV-3 ovarian. For the same molecule, the growth in the test on IGROV1 ovarian is 31.1% (inactive); in the test with OVCAR-3 ovarian it was 42% (inactive); in the test with HS 578T breast, 44.6% (inactive); in the test with NCI/ADR-RES ovarian, 37.4% (inactive); in the test on T-47D breast, 56% (inactive); in the test on BT-549 breast, 69.6% (inactive). Further, the growth with MDA-MB-435 melanoma is 49.6% (inactive); in the test with SW-620 colon, 54.2% (inactive); in the test with MCF7 breast, 13.2% (inactive); in the test with HCT-116 colon, 23.1% (inactive); with HCC-2998 colon, 53.8% (inactive); in the test with KM12 colon, 24.9% (inactive). Besides, the growth in the test on MDA-MB-468 breast is 41.5% (inactive).
Turning to `CCN1CCN(Cc2ccc(C(=O)Nc3cccc(-c4cn(-c5ccc6oc(=O)ccc6c5)nn4)c3)cc2C(F)(F)F)CC1`, the growth is -51.6% (active) in the test on SR leukemia; -40.7% (active) in the test on RPMI-8226 leukemia; -100% (active) with OVCAR-8 ovarian; -100% (active) with OVCAR-5 ovarian; -100% (active) in the test on OVCAR-4 ovarian; 25.4% (inactive) with SK-OV-3 ovarian. The growth with IGROV1 ovarian was -100% (active); in the test with OVCAR-3 ovarian, -100% (active); with HS 578T breast, -21.6% (active); with NCI/ADR-RES ovarian, -100% (active); in the test on T-47D breast it was 82.9% (inactive); in the test with BT-549 breast it was -79.2% (active). For the same molecule, the growth in the test with MDA-MB-435 melanoma, with SW-620 colon, in the test on MCF7 breast, with HCT-116 colon, with HCC-2998 colon and in the test with KM12 colon was -100% (active) in each case. For the same molecule, in the test on MDA-MB-468 breast, the growth is -82.4% (active).
For `Cc1ccc2nc(-c3ccc(-c4nnc(SCC(=O)Nc5ccc(Cl)cc5)o4)cc3)[nH]c2c1`, the growth in the test on SR leukemia was 21.8% (inactive); with RPMI-8226 leukemia it was 43.2% (inactive); in the test with OVCAR-8 ovarian, -11.8% (active); with OVCAR-5 ovarian, 63.1% (inactive); with OVCAR-4 ovarian it was 4.47% (active); in the test with SK-OV-3 ovarian, 79.3% (inactive). The growth with IGROV1 ovarian is 37.8% (inactive); in the test with OVCAR-3 ovarian, 24% (inactive); with HS 578T breast, 40.5% (inactive); with NCI/ADR-RES ovarian, 23.2% (inactive); in the test on T-47D breast it was 65.1% (inactive); in the test with BT-549 breast, 65.9% (inactive). The growth with MDA-MB-435 melanoma was 49.1% (inactive); in the test on SW-620 colon, 3.49% (active); with MCF7 breast, -16.1% (active); in the test with HCT-116 colon, 9.37% (active); in the test with HCC-2998 colon, 67.5% (inactive); with KM12 colon it was 50.8% (inactive). Further, the growth in the test with MDA-MB-468 breast is 46.8% (inactive).
Turning to `Cc1ccc(-c2nc(Nc3ccc(S(N)(=O)=O)cc3)c3ccccc3n2)cc1`, the growth in the test on SR leukemia was 14.6% (inactive); with RPMI-8226 leukemia, 29.2% (inactive); in the test with OVCAR-8 ovarian, 63.2% (inactive); in the test with OVCAR-5 ovarian, 68.9% (inactive); in the test on OVCAR-4 ovarian, 61.7% (inactive); in the test with SK-OV-3 ovarian, 114% (inactive). The growth was 66.7% (inactive) with IGROV1 ovarian; 61.9% (inactive) with OVCAR-3 ovarian; 90.1% (inactive) in the test with HS 578T breast; 54.7% (inactive) with NCI/ADR-RES ovarian; 40.5% (inactive) with T-47D breast; 75.7% (inactive) in the test with BT-549 breast. The growth is 57% (inactive) in the test on MDA-MB-435 melanoma; 32.2% (inactive) in the test on SW-620 colon; 26.7% (inactive) in the test on MCF7 breast; 34.7% (inactive) with HCT-116 colon; -9.82% (active) in the test on HCC-2998 colon; 0.051% (active) in the test on KM12 colon. In the test with MDA-MB-468 breast, the growth was 44.2% (inactive).
Turning to `COc1ccc2ncc(C#Cc3cncc(C(=O)Nc4ccc(CN5CCN(C)CC5)c(C(F)(F)F)c4)c3)n2n1`, the growth was -26.3% (active) with SR leukemia; -26.3% (active) in the test on RPMI-8226 leukemia; -49.2% (active) in the test with OVCAR-8 ovarian; -94.5% (active) in the test on OVCAR-5 ovarian; -75.2% (active) with OVCAR-4 ovarian; 49.8% (inactive) with SK-OV-3 ovarian. Moreover, the growth in the test with IGROV1 ovarian was -76.1% (active); in the test on OVCAR-3 ovarian it was -93.2% (active); in the test on HS 578T breast it was -2.29% (active); in the test on NCI/ADR-RES ovarian, -81.4% (active); in the test with T-47D breast it was 61.8% (inactive); in the test with BT-549 breast it was -75.7% (active). Further, the growth is -89.6% (active) with MDA-MB-435 melanoma; -72.4% (active) in the test with SW-620 colon; -71.7% (active) in the test with MCF7 breast; -43.6% (active) with HCT-116 colon; -95.8% (active) in the test on HCC-2998 colon; -95% (active) in the test on KM12 colon. Besides, the growth in the test on MDA-MB-468 breast was -91.1% (active).
Regarding `C/C(=N\NC(N)=S)c1ccc(Nc2nc(SC(C)C)nc(-c3ccccc3)c2C#N)cc1`, the growth was 79.9% (inactive) with SR leukemia; 72.3% (inactive) in the test with RPMI-8226 leukemia; 30.5% (inactive) in the test on OVCAR-8 ovarian; 75.6% (inactive) in the test with OVCAR-5 ovarian; 57.7% (inactive) with OVCAR-4 ovarian; 90% (inactive) in the test on SK-OV-3 ovarian. Moreover, the growth was 81.3% (inactive) in the test with IGROV1 ovarian; 67.3% (inactive) with OVCAR-3 ovarian; 18.7% (inactive) in the test on HS 578T breast; 61.6% (inactive) in the test on NCI/ADR-RES ovarian; 57.3% (inactive) with T-47D breast; 28.5% (inactive) in the test with BT-549 breast. The growth in the test with MDA-MB-435 melanoma was 82.6% (inactive); in the test on SW-620 colon it was 85.8% (inactive); in the test with MCF7 breast it was 64.2% (inactive); with HCT-116 colon, 57.5% (inactive); in the test with HCC-2998 colon, 59.2% (inactive); in the test on KM12 colon, 75.7% (inactive). Besides, the growth with MDA-MB-468 breast was 28.2% (inactive).
Consider `O/N=C(\CSc1nnc(-c2c[nH]c3ccccc23)n1-c1ccccc1)c1ccc(Cl)cc1`, for which the growth with SR leukemia was 12.8% (inactive); with RPMI-8226 leukemia, -13.4% (active); in the test on OVCAR-8 ovarian it was 6.37% (active); with OVCAR-5 ovarian, -43.4% (active); in the test on OVCAR-4 ovarian it was -81.3% (active); in the test on SK-OV-3 ovarian it was -1.58% (active). For the same molecule, the growth in the test with IGROV1 ovarian was -34.1% (active); in the test with OVCAR-3 ovarian it was 34.2% (inactive); in the test on HS 578T breast, -31.7% (active); in the test with NCI/ADR-RES ovarian it was -70.2% (active); in the test with T-47D breast it was 3.91% (active); in the test with BT-549 breast it was -66.7% (active). In addition, the growth was -99.8% (active) in the test on MDA-MB-435 melanoma; -37% (active) with SW-620 colon; 3.27% (active) in the test with MCF7 breast; 0.742% (active) with HCT-116 colon; 17% (inactive) in the test with HCC-2998 colon; 21.4% (inactive) in the test on KM12 colon. Moreover, in the test on MDA-MB-468 breast, the growth is -85.1% (active).
